Drawing on PubChem BioAssay (Tox21), this text covers Potency and max activation for 9 compounds.

“And” between values parts separate entries of the source, which are not always exact repeats. Equal entries are not always repeated. A number with no mark means an inactive call. Records with an inconclusive call do not appear. The source made the active and inactive calls. The call rests on the fitted dose curve; in most records, active means well fitted curve in the direction sought with a large enough effect in the repeat runs; inconclusive means weak or mixed curves; inactive means no such curve, though single readings can be large; an effect the other way counts as inactive or inconclusive.

Assay [1] in a line: Caspase-3/7 induction in HepG2 cells by small molecules, qHTS assay (AID 1346978). Further: nearly all actives have a fitted effect of over 15% in size. Further: potency means the concentration at half of the fitted maximal effect. In outline: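 Wild-type HepG2 cells, 2,000/well, settled 5 hr at 37 C and 5% CO2, then compound-treated for 17 hr; caspase-3/7 activity read by luminescent Caspase-Glo 3/7 after 30 min at room temperature.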
On the technique in general: qHTS replaces the single test concentration by a dilution series.

Assay [2] can be described thus: Caspase-3/7 induction in CHO-K1 cells by small molecules, qHTS cell viability counter screen (AID 1346979). Further: nearly all actives have a fitted effect of over 35% in size. Further: potency means the concentration at half of the fitted maximal effect. Put shortly:
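Multiplexed with Caspase-Glo 3/7 in CHO-K1 cells, this counter screen added CellTiter-Fluor after 16hr of compound exposure and recorded fluorescence 1hr later.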

The nature of assay [3]: Caspase-3/7 induction in CHO-K1 cells by small molecules, qHTS assay (AID 1346980). Further: nearly all actives have a fitted effect of over 15% in size. Further: potency means the concentration at half of the fitted maximal effect. In outline:
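Wild-type CHO-K1 cells exposed to compounds for 17hr at 37 C, 5% CO2. Caspase-3/7 activity then measured by Caspase-Glo 3/7 luminescence after 30min at room temperature.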

For assay [4], the target named is Nuclear receptor subfamily 1 group I member 2 (Homo sapiens) (UniProt O75469). Nature of the assay: Human pregnane X receptor (PXR) small molecule agonists, qHTS assay (AID 1346982). Further: nearly all actives have a fitted effect of over 35% in size. Further: potency means the concentration at half of the fitted maximal effect. In outline:
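Agonist mode: luminescence from ONE-Glo after 24 h compound exposure at 37C in HepG2 cells carrying hPXR-responsive CYP3A4 luciferase, plated in charcoal-stripped serum medium 5 h beforehand.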

Assay [5] has the same target. Nature of the assay: CYP3A4 induction through human pregnane X receptor (PXR) by small molecules, qHTS assay (AID 1346984). Further: nearly all actives have a fitted effect of over 40% in size. In outline:
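Read-out is luminescence after One-Glo addition, following a 3 hr, 37C incubation with Luciferin-IPA CYP3A4 substrate (3uM final). Before that, compounds were on DPX-2 cells (HepG2 co-transfected with PXR element plus CYP3A4-promoter luciferase) for 24 hr at 37C.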

Assay [6] addresses Cytochrome P450 2C9 (Homo sapiens) (UniProt P11712). Nature of the assay: Cytochrome P450 Family 2 Subfamily C Member 9 (CYP2C9) small molecule antagonists: luciferase reporter qHTS assay (AID 1671198). Further: nearly all actives have a fitted effect of over 50% in size. Further: potency means the concentration at half of the fitted maximal effect. In outline: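 P450-Glo proluciferin substrate with CYP2C9 enzyme; 10 min RT preincubation, then NADPH regeneration 1 h at 37C; luciferin detection reagent 20 min RT, luminescence in relative luminescence units.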
Background: Reporter assays use an easily measured gene product as a stand-in for the process of interest.

Assay [7] deals with Cytochrome P450 1A2 (Homo sapiens) (UniProt P05177). Nature of the assay: Cytochrome P450 Family 1 Subfamily A Member 2 (CYP1A2) small molecule antagonists: luciferase reporter qHTS assay (AID 1671199). Further: nearly all actives have a fitted effect of over 50% in size. Further: potency means the concentration at half of the fitted maximal effect. In outline:
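Luminescence from luciferin formed by CYP1A2 from a proluciferin substrate, read 20 min after detection reagent. Compound was pre-incubated 10 min with enzyme-substrate, and reaction started with NADPH regeneration solution for 1 h at room temperature; furafylline control.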

Assay [8] can be described thus: Caspase-3/7 induction in HepG2 cells by small molecules, qHTS cell viability counter screen (AID 1346981). Further: nearly all actives have a fitted effect of over 30% in size. Further: potency means the concentration at half of the fitted maximal effect. Put shortly:
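CellTiter-Fluor fluorescence measured viability in the same wells used for Caspase-Glo 3/7. HepG2 (wild type) at 2,000 cells/well were pre-incubated 5 hr, dosed, and given reagent at 16 hr, with 1 hr further at 37C.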

Assay [9] addresses Cytochrome P450 2D6 (Homo sapiens) (UniProt P10635). Nature of the assay: Cytochrome P450 Family 2 Subfamily D Member 6 (CYP2D6) small molecule antagonists: luciferase reporter qHTS assay (AID 1671196). Further: nearly all actives have a fitted effect of over 50% in size. Further: potency means the concentration at half of the fitted maximal effect. Put shortly:
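CYP2D6 activity was followed as luminescence from its luciferin product after a 1 h NADPH-driven reaction at room temperature. Enzyme-substrate mix and compound were pre-incubated for 10 min, and the signal was read 20 min after adding detection reagent.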

Assay [10] addresses Cytochrome P450 2C19 (Homo sapiens) (UniProt P33261). Description: Cytochrome P450 Family 2 Subfamily C Member 19 (CYP2C19) small molecule antagonists: luciferase reporter qHTS assay (AID 1671197). Further: nearly all actives have a fitted effect of over 65% in size. Further: potency means the concentration at half of the fitted maximal effect. Put shortly:
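Quantitative high-throughput screen of the Tox21 library using CYP2C19 with proluciferin substrate. Reaction: NADPH regeneration, 37C, 1 h, after 10 min compound preincubation at room temperature. Readout: luminescence.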

The target of assay [11] is Voltage-gated inwardly rectifying potassium channel KCNH2 (Homo sapiens) (UniProt Q12809). Description: Human Ether-a-go-go-Related Gene (hERG) channel small molecule antagonists: fluorescence cell-based qHTS assay (AID 1671200). Further: nearly all actives have a fitted effect of over 50% in size. Further: potency means the concentration at half of the fitted maximal effect. Put shortly: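 Cell line hERG-U2OS; dye FluxOR II, 1 h RT dark; Tl+ stimulus; ex 480/em 540 nm, read each second for 2 min.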
Chain of Voltage-gated inwardly rectifying potassium channel KCNH2 (Homo sapiens) (Q12809 whole entry, looked up): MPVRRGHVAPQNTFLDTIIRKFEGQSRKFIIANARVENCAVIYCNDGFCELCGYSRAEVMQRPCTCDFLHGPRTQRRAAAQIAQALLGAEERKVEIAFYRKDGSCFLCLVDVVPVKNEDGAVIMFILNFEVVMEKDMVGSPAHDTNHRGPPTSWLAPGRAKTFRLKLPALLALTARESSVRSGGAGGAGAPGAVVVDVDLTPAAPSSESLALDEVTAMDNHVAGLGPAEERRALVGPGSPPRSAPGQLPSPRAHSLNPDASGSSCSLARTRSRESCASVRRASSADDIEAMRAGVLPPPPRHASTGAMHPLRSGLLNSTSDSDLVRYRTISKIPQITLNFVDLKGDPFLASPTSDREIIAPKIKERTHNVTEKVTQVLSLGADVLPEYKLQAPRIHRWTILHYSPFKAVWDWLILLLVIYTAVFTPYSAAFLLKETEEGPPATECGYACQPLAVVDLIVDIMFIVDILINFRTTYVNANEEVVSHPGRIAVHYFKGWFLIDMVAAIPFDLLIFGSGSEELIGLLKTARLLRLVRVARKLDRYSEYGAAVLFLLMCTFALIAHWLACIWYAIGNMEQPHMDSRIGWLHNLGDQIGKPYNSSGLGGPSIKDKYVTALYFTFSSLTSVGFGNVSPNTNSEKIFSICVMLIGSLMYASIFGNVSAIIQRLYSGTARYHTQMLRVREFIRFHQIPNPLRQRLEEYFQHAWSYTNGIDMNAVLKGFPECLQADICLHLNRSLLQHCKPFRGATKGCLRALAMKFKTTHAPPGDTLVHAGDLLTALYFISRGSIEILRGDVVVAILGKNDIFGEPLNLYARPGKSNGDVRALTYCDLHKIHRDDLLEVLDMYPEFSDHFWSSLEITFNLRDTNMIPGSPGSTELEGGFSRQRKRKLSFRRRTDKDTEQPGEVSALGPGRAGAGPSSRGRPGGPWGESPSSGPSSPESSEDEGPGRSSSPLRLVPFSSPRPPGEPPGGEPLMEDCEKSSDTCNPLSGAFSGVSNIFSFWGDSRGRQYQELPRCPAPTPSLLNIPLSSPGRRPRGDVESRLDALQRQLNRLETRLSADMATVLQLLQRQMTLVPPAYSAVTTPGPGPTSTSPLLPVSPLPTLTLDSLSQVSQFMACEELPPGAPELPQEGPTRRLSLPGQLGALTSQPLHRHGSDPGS
For orientation: hERG is a cardiac potassium channel; its block is linked to QT prolongation.

Assay [12] addresses Cytochrome P450 3A4 (Homo sapiens) (UniProt P08684). Nature of the assay: Cytochrome P450 Family 3 Subfamily A Member 4 (CYP3A4) small molecule antagonists: luciferase reporter qHTS assay (AID 1671201). Further: nearly all actives have a fitted effect of over 50% in size. Further: potency means the concentration at half of the fitted maximal effect. In outline:
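Room-temperature assay throughout: 10 min compound–enzyme/substrate preincubation, 1 h reaction after NADPH regeneration solution, 20 min detection. Luciferin formed from proluciferin substrate is quantified by luminescence.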

Assay [13] has as its target Nuclear receptor subfamily 1 group I member 2 (Rattus norvegicus) (UniProt Q9R1A7). Nature of the assay: Rat pregnane X receptor (rPXR) activation by small molecules, qHTS assay (AID 1346983). Further: nearly all actives have a fitted effect of over 20% in size. The following applies: rPXR luciferase reporter cells, One-Glo luminescence, 24 h; max activation: active compounds read high. Put shortly: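 Cell-based rPXR activation assay: rPXR cells, 2,000 per well, rested 5hr at 37 C, then exposed to compounds in DMSO for 24 hr at 37 C. Luciferase activity read by One-Glo luminescence after 30 min at room temperature.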

Assay [14] addresses Nuclear receptor subfamily 1 group I member 2 (Homo sapiens) (UniProt O75469). Description: Human pregnane X receptor (PXR) activation by small molecules, qHTS assay (AID 1346985). Further: nearly all actives have a fitted effect of over 40% in size. In outline:
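DPX-2 cells (HepG2 co-transfected with a PXR response element and a CYP3A4-promoter luciferase construct) were seeded at 2,000 per well, rested 5 hr at 37C, then exposed to DMSO-dissolved compounds for 24 hr. Activation was read as luciferase luminescence.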
On the % scale 0 is the no-effect control and ±100 the full control effect.

Chain of Cytochrome P450 1A2 (Homo sapiens) (P05177 whole entry, looked up): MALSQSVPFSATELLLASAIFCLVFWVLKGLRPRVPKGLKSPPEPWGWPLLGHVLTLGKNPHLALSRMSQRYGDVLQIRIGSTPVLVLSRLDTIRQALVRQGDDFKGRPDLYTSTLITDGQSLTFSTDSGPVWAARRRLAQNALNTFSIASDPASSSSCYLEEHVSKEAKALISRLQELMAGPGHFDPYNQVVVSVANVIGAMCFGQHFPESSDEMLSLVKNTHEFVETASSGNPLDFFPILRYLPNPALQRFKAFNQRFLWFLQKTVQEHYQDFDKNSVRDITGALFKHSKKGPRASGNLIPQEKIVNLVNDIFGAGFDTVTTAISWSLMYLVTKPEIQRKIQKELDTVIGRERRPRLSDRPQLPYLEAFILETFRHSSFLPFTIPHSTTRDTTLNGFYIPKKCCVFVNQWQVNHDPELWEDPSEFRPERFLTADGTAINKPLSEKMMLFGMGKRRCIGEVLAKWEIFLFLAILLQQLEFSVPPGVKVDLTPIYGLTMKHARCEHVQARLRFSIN
Chain of Cytochrome P450 2D6 (Homo sapiens) (P10635 whole entry, looked up): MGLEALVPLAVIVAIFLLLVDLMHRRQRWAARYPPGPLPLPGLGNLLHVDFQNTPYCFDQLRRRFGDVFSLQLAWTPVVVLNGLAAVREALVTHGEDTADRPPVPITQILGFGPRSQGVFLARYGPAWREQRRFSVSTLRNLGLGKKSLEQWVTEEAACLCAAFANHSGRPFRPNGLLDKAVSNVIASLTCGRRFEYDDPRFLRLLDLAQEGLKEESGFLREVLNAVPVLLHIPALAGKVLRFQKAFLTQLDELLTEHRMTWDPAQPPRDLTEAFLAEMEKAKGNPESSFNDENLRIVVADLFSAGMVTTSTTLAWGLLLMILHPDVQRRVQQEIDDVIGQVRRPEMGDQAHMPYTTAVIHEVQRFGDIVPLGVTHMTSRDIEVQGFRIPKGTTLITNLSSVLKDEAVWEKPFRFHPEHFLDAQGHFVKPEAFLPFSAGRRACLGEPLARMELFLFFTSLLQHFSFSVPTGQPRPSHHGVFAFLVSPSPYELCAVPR
Chain of Cytochrome P450 2C19 (Homo sapiens) (P33261 whole entry, looked up): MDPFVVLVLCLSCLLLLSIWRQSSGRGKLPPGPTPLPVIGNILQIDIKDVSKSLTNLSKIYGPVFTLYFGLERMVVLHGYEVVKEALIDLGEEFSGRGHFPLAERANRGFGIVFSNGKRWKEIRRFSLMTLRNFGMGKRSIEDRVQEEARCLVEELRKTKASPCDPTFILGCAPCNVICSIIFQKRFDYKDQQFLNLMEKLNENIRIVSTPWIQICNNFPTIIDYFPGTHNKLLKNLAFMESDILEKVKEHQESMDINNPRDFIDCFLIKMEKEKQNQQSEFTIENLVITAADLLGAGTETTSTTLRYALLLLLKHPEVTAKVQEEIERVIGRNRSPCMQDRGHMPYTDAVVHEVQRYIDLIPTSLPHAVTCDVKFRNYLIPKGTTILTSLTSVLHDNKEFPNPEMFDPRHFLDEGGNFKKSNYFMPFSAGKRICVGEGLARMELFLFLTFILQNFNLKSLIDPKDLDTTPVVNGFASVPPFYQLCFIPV
Chain of Cytochrome P450 3A4 (Homo sapiens) (P08684 whole entry, looked up): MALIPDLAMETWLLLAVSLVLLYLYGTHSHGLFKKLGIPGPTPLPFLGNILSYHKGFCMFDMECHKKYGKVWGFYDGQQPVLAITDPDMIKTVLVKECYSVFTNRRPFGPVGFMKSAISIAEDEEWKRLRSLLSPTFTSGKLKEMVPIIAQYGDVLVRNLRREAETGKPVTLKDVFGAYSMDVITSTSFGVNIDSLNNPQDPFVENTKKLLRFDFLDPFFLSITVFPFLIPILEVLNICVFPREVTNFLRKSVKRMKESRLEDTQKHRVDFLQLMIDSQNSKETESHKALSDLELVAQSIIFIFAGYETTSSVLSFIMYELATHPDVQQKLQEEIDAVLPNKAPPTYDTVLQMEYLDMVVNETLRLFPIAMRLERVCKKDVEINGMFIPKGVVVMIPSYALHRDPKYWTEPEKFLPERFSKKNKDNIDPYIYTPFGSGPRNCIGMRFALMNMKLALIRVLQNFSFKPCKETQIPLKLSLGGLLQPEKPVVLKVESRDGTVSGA
Chain of Cytochrome P450 2C9 (Homo sapiens) (P11712 whole entry, looked up): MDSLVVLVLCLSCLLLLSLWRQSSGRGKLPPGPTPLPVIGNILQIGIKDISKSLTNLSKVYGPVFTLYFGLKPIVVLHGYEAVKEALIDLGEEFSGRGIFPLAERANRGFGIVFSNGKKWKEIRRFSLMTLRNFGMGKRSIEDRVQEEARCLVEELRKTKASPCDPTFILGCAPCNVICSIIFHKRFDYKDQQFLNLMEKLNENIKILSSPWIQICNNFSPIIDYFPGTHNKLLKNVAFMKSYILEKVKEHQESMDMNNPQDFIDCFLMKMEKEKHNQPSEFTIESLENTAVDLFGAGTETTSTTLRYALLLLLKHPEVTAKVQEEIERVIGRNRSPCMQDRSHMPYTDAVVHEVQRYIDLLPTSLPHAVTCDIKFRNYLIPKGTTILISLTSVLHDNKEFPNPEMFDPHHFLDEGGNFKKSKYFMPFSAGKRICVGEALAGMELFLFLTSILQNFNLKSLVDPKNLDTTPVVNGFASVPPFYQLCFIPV
Chain of Nuclear receptor subfamily 1 group I member 2 (Homo sapiens) (O75469 whole entry, looked up): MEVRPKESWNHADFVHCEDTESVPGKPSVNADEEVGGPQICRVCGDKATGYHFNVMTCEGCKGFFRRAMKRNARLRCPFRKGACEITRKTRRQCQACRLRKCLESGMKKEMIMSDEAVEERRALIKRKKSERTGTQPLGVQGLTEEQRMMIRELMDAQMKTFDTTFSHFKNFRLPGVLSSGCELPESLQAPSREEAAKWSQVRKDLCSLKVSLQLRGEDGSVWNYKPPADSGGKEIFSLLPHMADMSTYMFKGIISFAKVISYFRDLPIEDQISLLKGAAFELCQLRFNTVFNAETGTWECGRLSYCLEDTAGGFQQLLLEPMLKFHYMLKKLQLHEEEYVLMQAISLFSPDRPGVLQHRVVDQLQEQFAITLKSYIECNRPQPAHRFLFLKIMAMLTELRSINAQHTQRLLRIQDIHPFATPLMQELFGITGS
Chain of Nuclear receptor subfamily 1 group I member 2 (Rattus norvegicus) (Q9R1A7 whole entry, looked up): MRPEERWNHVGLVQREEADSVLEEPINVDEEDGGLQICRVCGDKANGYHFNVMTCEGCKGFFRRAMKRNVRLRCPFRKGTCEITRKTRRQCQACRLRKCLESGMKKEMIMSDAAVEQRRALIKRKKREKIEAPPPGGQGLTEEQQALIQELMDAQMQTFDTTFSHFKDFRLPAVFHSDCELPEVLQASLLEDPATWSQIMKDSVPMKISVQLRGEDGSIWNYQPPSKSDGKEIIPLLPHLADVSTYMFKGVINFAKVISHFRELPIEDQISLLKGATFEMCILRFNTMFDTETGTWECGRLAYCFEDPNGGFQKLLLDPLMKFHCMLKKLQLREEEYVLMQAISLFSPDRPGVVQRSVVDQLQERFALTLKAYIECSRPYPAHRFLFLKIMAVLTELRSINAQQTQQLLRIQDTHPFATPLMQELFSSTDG

`COc1cccc2c1C(=O)c1c(O)c3c(c(O)c1C2=O)C[C@@](O)(C(=O)CO)C[C@@H]3O[C@H]1C[C@H](N)[C@H](O[C@@H]2CCCCO2)[C@H](C)O1`: the values for the Potency in assay [1], in [2] and in [6] were 2.37 µM (active), 6.68 µM (active) and 15.5 µM (active), respectively. Moreover, the Potency entry in assay [3], in assay [4], in [5] and in assay [7] was “inactive” each time.

On to `C=CC(=O)OCC(CO)(COC(=O)C=C)COC(=O)C=C`, for which the Potency in assay [1] is 19.4 µM (active) and 24.3 µM (active); in assay [2], 2.74 µM (active) and 6.11 µM (active); in [3], 2.44 µM (active) and 6.11 µM (active); in assay [8], 17.3 µM (active) and 21.7 µM (active); in assay [9] it was 40.1 µM (active) and 63.3 µM (active); in [10], 25.3 µM (active) and 22.4 µM (active). The Potency was 11.3 µM (active) and 11.2 µM (active) in assay [6]; 1.01 µM (active) and 1.12 µM (active) in assay [12]. Moreover, in assay [11], the Potency entry is “inactive”.

Take `CC1=NC(C)OC1C` (stereo not drawn): the Potency result in [1], in assay [2], in assay [3], in [8] and in [6] was “inactive” throughout. For the same compound, the Potency was 71 µM (active) in assay [9] and 63.3 µM (active) in assay [12].

Turning to `O=[N+]([O-])c1ccccc1Nc1ccccc1`, the Potency result in [1], in assay [2], in assay [3], in assay [8] and in assay [12] was “inactive” each time. The Potency was 48.3 µM (active) in assay [4], 39.7 µM (active) in assay [6], 5 µM (active) in assay [7] and 54.6 µM (active) in assay [11].

Turning to `NNC(=O)c1cccc(C(=O)NN)c1`, the Potency result in [1], in [2], in [3], in assay [8], in assay [4] and in assay [10] was “inactive” throughout. The Potency result in assay [11] was “inactive”. Moreover, the Potency in assay [7] is 10 µM (active); in assay [12] it was 3.99 µM (active).

In the case of `Oc1ccc(N=Nc2ccccc2)cc1`, the Potency entry in assay [1], in [3] and in [11] was “inactive” throughout. Besides, the Potency in assay [2] is 61.9 µM (active); in assay [8], 55.2 µM (active); in assay [4], 34.8 µM (active); in assay [10], 20.3 µM (active); in [6], 36.1 µM (active); in assay [7], 16.1 µM (active). In assay [12], the Potency was 20.3 µM (active).

Consider `CN(C/C=C/C#CC(C)(C)C)Cc1cccc2ccccc12`, for which the Potency result in assay [1], in [2], in [3] and in assay [8] was “inactive” each time. Also, the max activation in assay [13] was 0.136%. Also, the Potency in [9] is 0.275 µM (active); in assay [10] it was 17.4 µM (active); in assay [6], 15.5 µM (active); in [7], 17.4 µM (active).

On to `CN(C)[C@@H]1C(=O)C(C(N)=O)=C(O)[C@@]2(O)C(=O)C3=C(O)c4c(O)ccc(Cl)c4[C@@H](O)[C@H]3C[C@@H]12`, for which the Potency result in [1], in assay [2], in [3], in assay [4], in [5] and in [14] was “inactive” each time. The Potency result in assay [9], in [7], in assay [11] and in assay [12] was “inactive” throughout.

In the case of `O=C(c1ccc(F)cc1)C1CCN(CCn2c(=O)[nH]c3ccccc3c2=O)CC1`, the Potency result in assay [1], in assay [2], in assay [3], in assay [8], in assay [4] and in assay [7] was “inactive” each time. Moreover, in assay [12], the Potency entry was “inactive”. The Potency in assay [11] was 2.39 µM (active).
